Assay results taken from the supplement of paper PMC12024529.

test system: HEK293 WT BDD-FVIII-Gluc; test: secreted FVIII-Gluc luciferase Z-score vs DMSO control; higher = more FVIII-Gluc secretion; details: 5 µM
Experimental: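 Natural plant-compound library (480 compounds, ST catalogue IDs) screened on HEK293 cells stably expressing WT BDD-FVIII-Gaussia luciferase fusion at 5 µM. Secreted Gluc activity in the medium is given as a Z-score relative to DMSO controls.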

Row | SMILES | secreted FVIII-Gluc luciferase Z-score
1 | CC1=CC(=O)C2=C(C)C[C@H](O)[C@H]3[C@H](C)C(=O)O[C@@H]3C12 (some centres undefined) | -0.726
2 | COc1ccc2c3c([nH]c2c1)C(C)=NCC3 | -2.05
3 | CN1CC(C(=O)NC2(C)OC3(O)C4CCCN4C(=O)C(Cc4ccccc4)N3C2=O)C=C2c3cccc4[nH]cc(c34)CC21 (centres undefined) | 0.871
4 | COc1cc2c(cc1OC)C(C)NCC2 (centres undefined) | 0.0745
5 | C[C@]12CC[C@H](O)CC1=CC[C@@H]1[C@@H]2CC[C@]2(C)C(=O)CC[C@@H]12 | 1.29
6 | O=C1C=C2C=C[C@@H]3C[C@@]2(O1)[C@H]1CCCCN31 | 0.666
7 | C/C=C1/C[C@@H](C)[C@](O)(CO)C(=O)OCC2=CCN3CC[C@@H](OC1=O)[C@@H]23 | -1.37
8 | C[C@@H]1C[C@@H]([C@H](O)CC2CC(=O)NC(=O)C2)C(=O)[C@@H](C)C1 | -7.2
9 | O=c1cccc2n1CC1CC2CN(CCO)C1 (centres undefined) | 0.624
10 | C[N+]1=Cc2cc3c(cc2CC1)OCO3 | 0.204
11 | C=CCCN1C[C@@H]2C[C@@H](C1)c1cccc(=O)n1C2 | -0.00507
12 | CC1=NCCc2c1[nH]c1cc(O)ccc21 | -0.262
13 | CC[C@@H](CO)NC(=O)[C@@H]1C=C2c3cccc4[nH]cc(c34)C[C@H]2N(C)C1 | 0.791
14 | CC1(C)S[C@@H]2[C@H](N)C(=O)N2[C@H]1C(=O)O | -1.19
15 | CN(C)Cc1c[nH]c2ccccc12 | 0.161
16 | COc1cc2c(cc1OC)-c1c(OC)c(OC)c(C=O)c3c1[C@H](C2)N(C)CC3 | 0.0709
17 | CC(C)[C@@]1(NC(=O)[C@@H]2C[C@@H]3c4cccc5[nH]cc(c45)C[C@H]3N(C)C2)O[C@@]2(O)[C@@H]3CCCN3C(=O)[C@H](Cc3ccccc3)N2C1=O | -0.176

Row | SMILES | secreted FVIII-Gluc luciferase Z-score
18 | OC1COC(NC2OCC(O)C(O)C2O)C(O)C1O (centres undefined) | 0.00225
19 | Cc1nccc2c1[nH]c1ccccc12 | -0.617
20 | Oc1ccc(CC2NCCc3cc(O)c(O)cc32)cc1O (centres undefined) | 0.392
21 | COC1=CC2C3Cc4ccc(OC)c(O)c4C2(CCN3C)CC1=O (centres undefined) | -0.0187
22 | COc1ccc2c(c1)[nH]c1c(C)nccc12 | -2.87
23 | O=C1C[C@@H]2OCC=C3CN4CC[C@]56c7ccccc7N1[C@H]5[C@H]2[C@H]3C[C@H]46 | -0.432
24 | CN1Cc2c(ccc3c2OCO3)C2C(O)Cc3cc4c(cc3C21)OCO4 (centres undefined) | -5.22
25 | CC12C(=O)OC(=O)C1(C)C1CCC2O1 (centres undefined) | -4.31
26 | CC(C)[C@H]1C(=O)N2CCC[C@H]2[C@]2(O)OC(NC(=O)[C@@H]3C=C4c5cccc6[nH]cc(c56)C[C@H]4N(C)C3)(C(C)C)C(=O)N12 (some centres undefined) | 0.939
27 | COc1cccc2c1cc([N+](=O)[O-])c1c(C(=O)O)cc3c(c12)OCO3 | 0.158
28 | CO[C@]12C[C@@H](COC(=O)c3cncc(Br)c3)CN(C)[C@@H]1Cc1cn(C)c3cccc2c13 | 0.94
29 | c1cc2c(cc1C1OCC3C(c4ccc5c(c4)OCO5)OCC13)OCO2 (centres undefined) | -0.0258
30 | C/C=C1/CN2CC[C@]34C(=C(C=O)[C@H]1C[C@H]23)Nc1ccccc14 | 0.372
31 | O=CN1CCCCC1C1CC[C@H]2CCCCN2C1 (some centres undefined) | 0.233
32 | CNC1C2CN3CCC(O2)C13 (centres undefined) | -1.02
33 | CC1=CC(=O)c2c(O)cccc2C1=O | -2.68
34 | CCN1C[C@]2(C)CC[C@H](O)[C@@]34C5C[C@@H]6[C@@H](OC)C[C@@](O)(C5[C@H]6O)[C@@H](CC23)C14 (some centres undefined) | 0.562
